Holding throughout (design): scale not given: direction of the effect not stated beside the values
Experiment [1] deals with Protein translocase subunit SecA (Escherichia coli (strain K12)) (UniProt P10408). Nature of the experiment: Assay to Identify E. coli SecA ATPase Inhibitors. The format is functional. Conditions: 30 µM.
For experiment [2], the target named is T1, Ubiquitin-activating enzyme e1, putative (Leishmania donovani (strain BPK282A1)) (UniProt E9BSI1).
T1 sequence (whole entry): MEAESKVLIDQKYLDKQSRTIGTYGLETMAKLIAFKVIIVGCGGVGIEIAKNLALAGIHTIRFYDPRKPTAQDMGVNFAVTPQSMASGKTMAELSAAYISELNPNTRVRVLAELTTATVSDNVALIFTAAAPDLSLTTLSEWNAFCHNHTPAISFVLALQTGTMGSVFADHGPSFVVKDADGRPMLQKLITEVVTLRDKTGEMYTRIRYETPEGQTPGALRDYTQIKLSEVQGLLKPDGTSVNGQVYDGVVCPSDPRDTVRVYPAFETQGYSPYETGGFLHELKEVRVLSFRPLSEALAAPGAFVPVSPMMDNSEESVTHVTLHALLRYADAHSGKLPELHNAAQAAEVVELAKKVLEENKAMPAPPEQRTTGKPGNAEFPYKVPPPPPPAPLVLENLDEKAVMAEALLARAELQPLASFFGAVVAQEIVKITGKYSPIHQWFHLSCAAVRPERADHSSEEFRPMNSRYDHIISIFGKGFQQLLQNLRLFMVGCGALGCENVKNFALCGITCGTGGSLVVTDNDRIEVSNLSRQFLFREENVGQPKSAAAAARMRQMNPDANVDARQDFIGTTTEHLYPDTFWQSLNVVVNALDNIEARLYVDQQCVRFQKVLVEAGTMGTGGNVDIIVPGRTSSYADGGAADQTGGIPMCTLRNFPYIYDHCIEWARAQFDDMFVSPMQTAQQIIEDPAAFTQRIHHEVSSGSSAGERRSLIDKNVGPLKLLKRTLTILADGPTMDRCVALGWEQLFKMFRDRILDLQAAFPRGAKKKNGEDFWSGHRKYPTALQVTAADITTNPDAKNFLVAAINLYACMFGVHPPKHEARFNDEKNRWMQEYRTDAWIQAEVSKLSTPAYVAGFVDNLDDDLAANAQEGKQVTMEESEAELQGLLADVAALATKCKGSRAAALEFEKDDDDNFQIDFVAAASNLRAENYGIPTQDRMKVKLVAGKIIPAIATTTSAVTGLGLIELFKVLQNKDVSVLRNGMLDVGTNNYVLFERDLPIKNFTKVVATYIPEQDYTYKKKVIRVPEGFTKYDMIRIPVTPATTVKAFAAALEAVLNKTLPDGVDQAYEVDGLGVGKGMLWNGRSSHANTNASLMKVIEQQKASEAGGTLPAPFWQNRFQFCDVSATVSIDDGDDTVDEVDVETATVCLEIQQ
Nature of the experiment: Leishmania donovani Ubiquitin Activating Enzyme (LdE1). Conditions: 30 µM. The format is functional.

Experiment [3] deals with AMP-activated protein kinase, AMPK (Homo sapiens) (UniProt P54646+O43741+P54619+Q9UGJ0+Q9Y478+Q13131+Q9UGI9). Nature of the experiment: AMP-dependent Kinase enzyme assay. An in vitro enzyme assay that detects ADP turnover that is directly proportional to AMPK activity. This uses naive AMPK that is activated during the assay with MK-8722. Conditions: 30 µM. In kind it is functional.

The target in experiment [4] is Sialic acid-binding Ig-like lectin 9 (Homo sapiens) (UniProt Q9Y336). Kind of experiment: Hs-Siglec9 ALPHAscreen SOP 20170721. Conditions: 10 µM.
Sialic acid-binding Ig-like lectin 9 (Homo sapiens), sequence (Q9Y336 whole entry): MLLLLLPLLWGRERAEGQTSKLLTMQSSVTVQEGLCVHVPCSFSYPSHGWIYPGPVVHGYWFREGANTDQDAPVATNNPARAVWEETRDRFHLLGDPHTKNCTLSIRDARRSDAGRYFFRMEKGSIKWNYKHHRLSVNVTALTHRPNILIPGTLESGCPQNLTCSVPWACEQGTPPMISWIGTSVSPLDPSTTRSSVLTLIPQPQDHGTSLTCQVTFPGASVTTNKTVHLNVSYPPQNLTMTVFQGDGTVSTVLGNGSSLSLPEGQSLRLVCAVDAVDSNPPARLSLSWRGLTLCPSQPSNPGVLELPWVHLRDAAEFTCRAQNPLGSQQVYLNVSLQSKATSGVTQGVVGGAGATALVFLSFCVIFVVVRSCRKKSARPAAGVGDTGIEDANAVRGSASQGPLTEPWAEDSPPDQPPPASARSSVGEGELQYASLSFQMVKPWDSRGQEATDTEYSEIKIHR
The subject of the next experiment is Trypanosoma cruzi. Kind of experiment: Trypanosoma cruzi phosphomannomutase and mannose-1-phosphate guanylyltransferase assay. The format is functional. Conditions: 10 µM.
Experiment [5] concerns the target T2, Arginase-2, mitochondrial (Homo sapiens) (UniProt P78540).
T2 sequence (whole entry): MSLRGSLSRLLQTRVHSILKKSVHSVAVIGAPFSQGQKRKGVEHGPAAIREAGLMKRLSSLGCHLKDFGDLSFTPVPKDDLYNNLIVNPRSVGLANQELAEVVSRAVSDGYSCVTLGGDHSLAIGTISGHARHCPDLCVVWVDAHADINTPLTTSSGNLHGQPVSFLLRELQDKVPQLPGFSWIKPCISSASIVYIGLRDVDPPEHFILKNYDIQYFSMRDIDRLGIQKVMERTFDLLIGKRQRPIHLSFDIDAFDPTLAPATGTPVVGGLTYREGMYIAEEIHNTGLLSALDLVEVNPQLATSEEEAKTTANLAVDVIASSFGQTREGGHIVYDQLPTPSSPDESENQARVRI
Nature of the experiment: in vitro enzyme assay to detect the production of urea directly proportional to the activity of Arginase II. Further: in the data most compounds retested in dose-response had high values. The format is functional. Conditions: 33.3 µM.

Experiment [6] has as its target T3, Proteasome subunit beta (Trypanosoma cruzi) (UniProt O96673).
T3 sequence (whole entry): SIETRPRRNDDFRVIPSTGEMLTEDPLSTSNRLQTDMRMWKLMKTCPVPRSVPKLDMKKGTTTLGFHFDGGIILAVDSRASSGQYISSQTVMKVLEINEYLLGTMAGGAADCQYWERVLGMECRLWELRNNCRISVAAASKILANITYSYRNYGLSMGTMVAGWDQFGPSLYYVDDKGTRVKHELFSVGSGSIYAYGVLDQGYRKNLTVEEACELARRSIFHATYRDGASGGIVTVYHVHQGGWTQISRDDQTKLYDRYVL
Kind of experiment: Trypanosoma cruzi proteasome chymotrypsin-like activity (TcProtChymo) assay. Further: in the data most compounds retested in dose-response had high values. The format is functional. The conditions noted are these: 9.37 µM.

The next experiment is filed under the species Homo sapiens. Nature of the experiment: To identify inhibition of the IFN signalling (Jak-Stat) pathway via expression of an eGFP reporter gene under the control of an IFN-stimulated response element (ISRE) containing MxA promoter. The format is functional. Conditions: 30 µM. Background: A reporter such as luciferase makes a cellular process visible.

Experiment [7] concerns the target T4, Tyrosyl-tRNA synthetase, putative (Trypanosoma cruzi (strain CL Brener)) (UniProt Q4DSP6).
T4 sequence (whole entry): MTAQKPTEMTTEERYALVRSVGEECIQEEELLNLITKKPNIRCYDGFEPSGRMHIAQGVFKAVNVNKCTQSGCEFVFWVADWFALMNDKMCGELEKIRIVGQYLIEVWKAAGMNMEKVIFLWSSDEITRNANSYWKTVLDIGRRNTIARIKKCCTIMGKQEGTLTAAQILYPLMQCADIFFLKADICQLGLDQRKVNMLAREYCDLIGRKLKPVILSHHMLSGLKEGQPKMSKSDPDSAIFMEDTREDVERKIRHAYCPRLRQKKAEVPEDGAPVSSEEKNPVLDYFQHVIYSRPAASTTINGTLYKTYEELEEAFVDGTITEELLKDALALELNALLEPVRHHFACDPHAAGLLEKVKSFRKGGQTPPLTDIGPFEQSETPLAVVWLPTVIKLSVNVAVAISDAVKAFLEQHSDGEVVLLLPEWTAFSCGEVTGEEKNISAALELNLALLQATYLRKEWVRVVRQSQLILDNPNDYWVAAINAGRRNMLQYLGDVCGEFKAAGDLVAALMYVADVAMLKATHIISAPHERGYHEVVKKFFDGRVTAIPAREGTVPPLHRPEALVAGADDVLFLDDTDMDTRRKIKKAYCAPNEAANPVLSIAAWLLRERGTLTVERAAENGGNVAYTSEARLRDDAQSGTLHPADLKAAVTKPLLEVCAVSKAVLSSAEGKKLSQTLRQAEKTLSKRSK
Kind of experiment: Trypanosoma cruzi tyrosyl tRNA synthetase (TcYRS) _High Tyrosine SOP. Further: in the data most compounds retested in dose-response had high values. The format is functional. The conditions noted are these: 30 µM.

In experiment [8] the target is T4, Tyrosyl-tRNA synthetase, putative (Trypanosoma cruzi (strain CL Brener)). Nature of the experiment: Trypanosoma cruzi tyrosyl tRNA synthetase (TcYRS) SOP. In kind it is functional. Conditions: 30 µM.
The target in experiment [9] is Chromo domain-containing protein 1 (Saccharomyces cerevisiae (strain ATCC 204508 / S288c) (Baker's yeast)) (UniProt P32657). Nature of the experiment: ScCHD-1 Enzyme Inhibition Assay. Further: in the data most compounds retested in dose-response had high values. The format is functional. The conditions noted are these: 30 µM.
Chromo domain-containing protein 1 (Saccharomyces cerevisiae (strain ATCC 204508 / S288c) (Baker's yeast)), sequence (P32657 whole entry, the tested form may be a part): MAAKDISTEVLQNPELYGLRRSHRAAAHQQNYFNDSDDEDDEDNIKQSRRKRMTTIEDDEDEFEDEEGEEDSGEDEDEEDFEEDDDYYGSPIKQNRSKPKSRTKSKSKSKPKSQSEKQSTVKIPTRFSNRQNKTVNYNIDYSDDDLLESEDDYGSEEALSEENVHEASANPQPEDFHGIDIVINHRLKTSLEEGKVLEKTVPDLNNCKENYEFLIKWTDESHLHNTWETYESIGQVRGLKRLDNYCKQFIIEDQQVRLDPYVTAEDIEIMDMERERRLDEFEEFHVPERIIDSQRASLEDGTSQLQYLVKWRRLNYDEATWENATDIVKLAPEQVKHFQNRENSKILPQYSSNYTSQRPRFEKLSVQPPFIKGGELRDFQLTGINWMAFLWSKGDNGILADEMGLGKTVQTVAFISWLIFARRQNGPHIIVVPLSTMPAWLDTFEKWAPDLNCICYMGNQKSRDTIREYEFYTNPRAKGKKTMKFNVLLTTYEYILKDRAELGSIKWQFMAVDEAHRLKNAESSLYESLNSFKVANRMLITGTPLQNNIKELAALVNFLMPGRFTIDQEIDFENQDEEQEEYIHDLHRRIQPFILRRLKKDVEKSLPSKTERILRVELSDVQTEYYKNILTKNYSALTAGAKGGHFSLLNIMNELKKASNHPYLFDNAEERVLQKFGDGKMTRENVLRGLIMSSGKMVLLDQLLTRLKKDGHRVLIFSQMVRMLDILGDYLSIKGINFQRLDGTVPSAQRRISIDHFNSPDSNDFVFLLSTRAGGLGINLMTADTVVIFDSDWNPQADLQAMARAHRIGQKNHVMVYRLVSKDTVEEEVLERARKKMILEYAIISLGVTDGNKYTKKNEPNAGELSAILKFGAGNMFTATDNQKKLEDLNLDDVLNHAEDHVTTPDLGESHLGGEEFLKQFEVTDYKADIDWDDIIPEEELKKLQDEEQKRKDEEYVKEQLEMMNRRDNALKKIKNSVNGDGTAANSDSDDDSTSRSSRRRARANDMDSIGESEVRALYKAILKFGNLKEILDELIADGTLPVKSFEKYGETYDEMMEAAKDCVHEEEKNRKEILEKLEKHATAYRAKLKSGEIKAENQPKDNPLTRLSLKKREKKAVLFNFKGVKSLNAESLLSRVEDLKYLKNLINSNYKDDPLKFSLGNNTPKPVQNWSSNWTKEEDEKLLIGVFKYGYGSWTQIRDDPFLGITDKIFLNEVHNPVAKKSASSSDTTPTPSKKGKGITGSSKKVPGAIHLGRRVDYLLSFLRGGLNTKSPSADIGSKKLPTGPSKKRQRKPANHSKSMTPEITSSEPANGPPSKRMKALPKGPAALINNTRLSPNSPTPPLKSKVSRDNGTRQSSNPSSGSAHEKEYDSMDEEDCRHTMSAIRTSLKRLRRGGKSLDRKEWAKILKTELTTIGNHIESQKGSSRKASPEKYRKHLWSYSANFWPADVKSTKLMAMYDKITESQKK

For part of these data: Potency and affinity values are given separately.

Protein translocase subunit SecA (Escherichia coli (strain K12)), sequence (P10408 whole entry): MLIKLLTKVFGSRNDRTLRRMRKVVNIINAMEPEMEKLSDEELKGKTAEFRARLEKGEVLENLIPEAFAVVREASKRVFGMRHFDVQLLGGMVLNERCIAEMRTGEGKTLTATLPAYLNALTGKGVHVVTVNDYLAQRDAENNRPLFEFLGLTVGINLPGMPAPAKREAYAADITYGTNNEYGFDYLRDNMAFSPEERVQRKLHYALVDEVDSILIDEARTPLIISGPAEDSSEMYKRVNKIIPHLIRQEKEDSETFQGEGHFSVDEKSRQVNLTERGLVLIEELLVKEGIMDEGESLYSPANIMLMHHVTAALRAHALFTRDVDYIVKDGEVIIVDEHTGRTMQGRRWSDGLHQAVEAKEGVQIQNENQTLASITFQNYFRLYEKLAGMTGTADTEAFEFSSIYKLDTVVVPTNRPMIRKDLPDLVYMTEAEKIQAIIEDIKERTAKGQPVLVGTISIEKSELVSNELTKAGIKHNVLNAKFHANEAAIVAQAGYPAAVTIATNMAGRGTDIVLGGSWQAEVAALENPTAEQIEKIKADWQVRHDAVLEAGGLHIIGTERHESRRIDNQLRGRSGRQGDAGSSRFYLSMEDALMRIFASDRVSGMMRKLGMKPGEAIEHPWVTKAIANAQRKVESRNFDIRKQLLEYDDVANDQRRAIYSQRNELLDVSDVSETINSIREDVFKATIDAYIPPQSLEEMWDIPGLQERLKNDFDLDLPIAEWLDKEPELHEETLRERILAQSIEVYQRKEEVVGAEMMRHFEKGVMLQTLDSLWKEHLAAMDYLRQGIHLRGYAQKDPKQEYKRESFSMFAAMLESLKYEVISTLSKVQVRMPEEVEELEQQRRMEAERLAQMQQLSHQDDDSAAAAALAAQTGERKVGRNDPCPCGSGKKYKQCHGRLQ

As to `Cn1cc(CN2CC[C@@H]3[C@@H](CCC(=O)N3CCc3c[nH]cn3)C2)cn1`, the Percent Effect in experiment [1] is -4.59%; in experiment [2] it was 5.48%; in experiment [3], -4.95%; in experiment [4], 7.16%; in the experiment with Trypanosoma cruzi, 7.14%; in experiment [5] it was -4.79%. In addition, the Percent Effect was 5.05% in [6]; -5.47% in the experiment listed under Homo sapiens; 1.04% in [7]; 6.17% in experiment [8]; -0.897% in experiment [9].

On to `Cc1ncsc1CN1C[C@@H]2COC[C@]2(C(=O)NCC2CC2)C1`, for which the Percent Effect is -0.435% in [1]; 0% in experiment [2]; 8.5% in experiment [3]; 2.51% in [4]; -4.33% in the experiment on Trypanosoma cruzi; 5.83% in experiment [5]. In addition, the Percent Effect was -1.15% in experiment [6]; 25.1% in the experiment listed under Homo sapiens; 2.13% in [7]; 1.28% in experiment [8]; 10.8% in [9].

Turning to `Cc1cnn(CC2CN(CCN3CCCC3=O)CCO2)c1` (configuration not stated), the Percent Effect is -6.18% in experiment [1]; 5.41% in [2]; -4.61% in [3]; 8.1% in [4]; 8.7% in the experiment with Trypanosoma cruzi; 0.744% in experiment [5]. In addition, the Percent Effect in experiment [6] is 7.3%; in the experiment filed under Homo sapiens it was -3.36%; in experiment [7], -3.23%; in [8], 11.1%; in experiment [9], -4.96%.

Turning to `CCCNC(=O)CNc1cc(C#N)ccc1OCC`, the Percent Effect in experiment [1] is -6.04%; in experiment [2], 22.8%; in experiment [3], -6.15%; in [4], 3.16%; in the experiment with Trypanosoma cruzi, 4.82%; in [5] it was -6.46%. Besides, the Percent Effect in experiment [6] was 11.7%; in the experiment filed under Homo sapiens it was 11.7%; in experiment [7], 4.43%; in [8] it was 21.5%; in experiment [9], -7.89%.

Take `CCn1ccnc1CN1CCN(CC(=O)NC(C)(C#N)C2CC2)CC1` (configuration not stated): the Percent Effect in [1] is 1.69%; in experiment [2] it was 15.8%; in experiment [3], -1.29%; in experiment [4] it was -1.29%; in the experiment on Trypanosoma cruzi, -8.84%; in experiment [5], -3.45%. Moreover, the Percent Effect is 18.9% in [6]; 16.7% in the experiment filed under Homo sapiens; 5.39% in experiment [7]; 9.76% in [8]; -5.07% in experiment [9].

For `Cc1cc2n(n1)CC(CNCc1cnn(-c3ccccc3)c1)CN2` (configuration not stated), the Percent Effect in [1] was 2.28%; in experiment [2], 5.26%; in [3], -10.4%; in experiment [4] it was 1.3%; with Trypanosoma cruzi it was 2.26%; in experiment [5] it was 4.21%. For the same molecule, the Percent Effect is 13.9% in experiment [6]; 15.7% in the experiment listed under Homo sapiens; 12.2% in [7]; 12.2% in experiment [8]; -7.16% in experiment [9].

Consider `CCN(CC)CCNC(=O)c1cc(C(C)C)nc(N2CCCC2)n1`, for which the Percent Effect was -0.4% in experiment [1]; 20% in [2]; 1.03% in [3]; -8.5% in experiment [4]; 2.55% in the experiment on Trypanosoma cruzi; -24.1% in experiment [5]. In addition, the Percent Effect in experiment [6] was 12.8%; in the experiment filed under Homo sapiens, 20.4%; in experiment [7] it was 0%; in experiment [8], 12.8%; in experiment [9] it was 80.8%.

As to `CC(=O)c1c(F)cccc1N1CCC(CS(N)(=O)=O)CC1`, the Percent Effect in [1] is -2%; in [2], -2.74%; in [3], 4.36%; in [4], -0.254%; with Trypanosoma cruzi, 0.595%; in experiment [5] it was -2%. Further, the Percent Effect in experiment [6] was 10.4%; in the experiment filed under Homo sapiens, 3.02%; in experiment [7], 4.17%; in experiment [8], 3.7%; in experiment [9], -2.94%.

For the molecule `Cc1ccc(C)c(C(NC(=O)C(C)(C)C)c2cccnc2)c1` (configuration not stated), the Percent Effect is -1.95% in [1]; 13% in experiment [2]; 3.34% in experiment [3]; -1.13% in [4]; 4.63% with Trypanosoma cruzi; -0.645% in [5]. Besides, the Percent Effect was 14.3% in experiment [6]; 21.8% in the experiment filed under Homo sapiens; 4.23% in [7]; 6.41% in experiment [8]; -10.2% in [9].

As for `O=C(Cc1ccsc1)N1CCC(n2nc(-c3ccco3)ccc2=O)CC1`, the Percent Effect in experiment [1] is -7.59%; in [2], 6.76%; in experiment [3], 16.2%; in [4], 33.6%; in the experiment on Trypanosoma cruzi, -2.17%; in experiment [5], -4.41%. The Percent Effect in experiment [6] was 13.9%; in the experiment filed under Homo sapiens, -0.185%; in [7], 9.68%; in experiment [8], 6.49%; in experiment [9], -13.4%.

For the molecule `CCCc1nc(C)cc(N2CCC3(CCC(=O)N(CC4CC4)C3)CC2)n1`, the Percent Effect in experiment [1] is -2.3%; in [2] it was 8.11%; in experiment [3], -0.987%; in experiment [4] it was 3.81%; in the experiment on Trypanosoma cruzi, -3.03%; in experiment [5], 3.23%. The Percent Effect in [6] was 8.67%; in the experiment filed under Homo sapiens, 1.04%; in experiment [7], -5.38%; in [8], 13.6%; in [9], -4%.

Take `FC(F)(F)c1cccc(C2(CNCc3ccncc3)CCOCC2)c1`: the Percent Effect in [1] is -0.743%; in experiment [2], 10.8%; in experiment [3], -6.5%; in experiment [4], -1.68%; in the experiment with Trypanosoma cruzi, -2.34%; in experiment [5] it was -1.67%. Further, the Percent Effect was determined as 13.9% in [6]; 23.6% in the experiment listed under Homo sapiens; 7.92% in [7]; 11% in experiment [8]; 16.9% in experiment [9].

These data come from ChEMBL document CHEMBL3988442, “University of Dundee, Small-Polar-MMV Screening Library” (2021).
